Experimental data taken from PubChem BioAssay AID1159580 (chemical genetic matrix, 2015).
Several values for one entry are separate records, joined by “and”; a condition that tells them apart may be missing. Equal entries are not always repeated. Hit rate of the full screen: of about 5,500 compounds, about 2,000 (36%) were called active. Inconclusive results (about 18%) are left out. Cut-off read from the data, not from the text of the source: active = normalized growth mostly below about 0.91 (no sharp cut-off); inconclusive = no clear call, values can overlap the other calls; inactive = mostly above about 0.92. Some of the results follow.

Experiment: chemical genetic growth profiling, strain panel (AID 1159580);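 note: tested at 20 µM; growth read once vehicle control cultures reached saturation at 30 °C; 1 = growth at the plate median or of vehicle wells; lower values mean less growth of the strain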
Conditions: S. cerevisiae deletion strains, growth OD

Measured: normalized growth

CCOC(=O)OC(C)OC(=O)C1N2C(=O)C(NC(=O)[C@H](N)c3ccccc3)C2SC1(C)C (some centres undefined)
inactive: locus YAL013W, strain DEP1, stronger effect = lower value 0.98 | locus YAL021C, strain ccr4, stronger effect = lower value 0.986 | locus YAL026C, strain drs2, stronger effect = lower value 0.981 | locus YAL030W, strain snc1, stronger effect = lower value 0.98 | locus YBL061C, strain skt5, stronger effect = lower value 0.978 | locus YBR009C, strain hhf1, stronger effect = lower value 0.992 | locus YBR021W, strain FUR4, stronger effect = lower value 1.03 | locus YBR023C, strain chs3, stronger effect = lower value 0.986 | locus YBR171W, strain sec66, stronger effect = lower value 0.968 | locus YBR229C, strain ROT2, stronger effect = lower value 0.961 | locus YBR231C, strain swc5, stronger effect = lower value 0.987 | locus YBR279W, strain paf1, stronger effect = lower value 0.989 | locus YCL011C, strain gbp2, stronger effect = lower value 0.965 | locus YCL016C, strain dcc1, stronger effect = lower value 0.993 | locus YCL029C, strain bik1, stronger effect = lower value 0.988 | locus YCL061C, strain MRC1, stronger effect = lower value 0.998 | locus YCL069W, strain vba3, stronger effect = lower value 0.998 | locus YCR088W, strain abp1, stronger effect = lower value 0.985 | locus YDL005C, strain med2, stronger effect = lower value 0.983 | locus YDL035C, strain GPR1, stronger effect = lower value 0.984 | locus YDL040C, strain nat1, stronger effect = lower value 0.989 | locus YDL074C, strain BRE1, stronger effect = lower value 0.917 | locus YDL101C, strain DUN1, stronger effect = lower value 0.97 | locus YDL134C, strain PPH21, stronger effect = lower value 0.998 | locus YDL185W, strain tfp1, stronger effect = lower value 0.975 | locus YDL192W, strain arf1, stronger effect = lower value 0.985 | locus YDR001C, strain nth1, stronger effect = lower value 0.983 | locus YDR069C, strain doa4, stronger effect = lower value 0.993 | locus YDR101C, strain arx1, stronger effect = lower value 0.962 | locus YDR137W, strain rgp1, stronger effect = lower value 0.994 | locus YDR159W, strain sac3, stronger effect = lower value 1 | locus YDR162C, strain NBP2, stronger effect = lower value 0.989 | locus YDR195W, strain ref2 0.985 | locus YDR297W, strain sur2, stronger effect = lower value 0.977 | locus YDR318W, strain mcm21, stronger effect = lower value 0.992 | locus YDR334W, strain swr1, stronger effect = lower value 0.943 | locus YDR335W, strain msn5, stronger effect = lower value 0.979 | locus YDR388W, stronger effect = lower value 0.991 | locus YDR392W, strain spt3, stronger effect = lower value 0.946 | locus YDR502C, strain sam2, stronger effect = lower value 0.99 | locus YEL003W, strain gim4, stronger effect = lower value 0.98 | locus YEL037C, strain rad23, stronger effect = lower value 0.987 | locus YEL061C, strain CIN8 (second series), stronger effect = lower value 0.984 | locus YEL061C, strain CIN8, stronger effect = lower value 0.976 | locus YER015W, strain faa2, stronger effect = lower value 0.981 | locus YER016W, strain bim1, stronger effect = lower value 0.99 | locus YER110C, stronger effect = lower value 0.982 | locus YER111C, strain swi4, stronger effect = lower value 0.985 | locus YER155C, strain BEM2 (second series), stronger effect = lower value 0.995 | locus YER155C, strain BEM2, stronger effect = lower value 0.992 | locus YER167W, strain BCK2, stronger effect = lower value 0.997 | locus YFR010W, strain ubp6, stronger effect = lower value 0.977 | locus YGL078C, strain dbp3, stronger effect = lower value 0.974 | locus YGL086W, strain mad1, stronger effect = lower value 0.966 | locus YGL167C, strain pmr1, stronger effect = lower value 0.991 | locus YGL173C, strain kem1, stronger effect = lower value 0.975 | locus YGL227W, strain vid30, stronger effect = lower value 0.993 | locus YGL240W, strain doc1, stronger effect = lower value 0.984 | locus YGL248W, strain PDE1, stronger effect = lower value 0.969 | locus YGL253W, strain hxk2, stronger effect = lower value 0.971 | locus YGR135W, strain pre9, stronger effect = lower value 1.04 | locus YGR252W, strain gcn5, stronger effect = lower value 0.945 | locus YHR013C, strain ard1, stronger effect = lower value 0.967 | locus YHR027C, strain rpn1, stronger effect = lower value 0.963 | locus YHR030C, strain SLT2, stronger effect = lower value 0.996 and 1.02 | locus YHR079C, strain IRE1 (second series), stronger effect = lower value 0.993 | locus YHR079C, strain IRE1, stronger effect = lower value 0.98 | locus YHR094C, strain hxt1, stronger effect = lower value 0.984 | locus YHR129C, strain ARP1, stronger effect = lower value 0.993 | locus YHR142W, strain chs7, stronger effect = lower value 0.954 | locus YHR200W, strain rpn10, stronger effect = lower value 0.997 | locus YIL066C, strain RNR3, stronger effect = lower value 0.944 | locus YIL073C, strain SPO22, stronger effect = lower value 0.966 | locus YIL125W, strain kgd1, stronger effect = lower value 0.995 | locus YIR030C, strain dcg1, stronger effect = lower value 0.986 | locus YJL092W, strain hpr5, stronger effect = lower value 0.994 | locus YJL095W, strain BCK1 (second series), stronger effect = lower value 0.994 | locus YJL095W, strain BCK1, stronger effect = lower value 0.949 and 0.988 | locus YJL115W, strain asf1, stronger effect = lower value 0.974 | locus YJL129C, strain trk1, stronger effect = lower value 1.01 | locus YJL134W, strain LCB3, stronger effect = lower value 0.992 | locus YJL154C, strain vps35, stronger effect = lower value 0.989 | locus YJL164C, strain tpk1, stronger effect = lower value 0.975 | locus YJL166W, strain qcr8, stronger effect = lower value 0.971 | locus YJL168C, strain set2, stronger effect = lower value 0.984 | locus YJL187C, strain SWE1 (second series), stronger effect = lower value 0.935 | locus YJL187C, strain SWE1, stronger effect = lower value 0.989 | locus YJR043C, strain POL32, stronger effect = lower value 0.98 | locus YJR066W, strain TOR1, stronger effect = lower value 0.966
